Compound activity from PubChem.
Rows were chosen to be rich in hits. Some 1.4% of all compounds tested hit in one or more screens of this group.
Sa RN4220 lethal = S. aureus RN4220 growth inhibition. OD600, 16 h. inhibition, % (test concentration not listed). hit rate 0.33% among 330,000. AID 1259311; in the data active means inhibition above about 85%;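 further: plate controls were untreated cells for no effect and reference antibiotic for full effect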
Sa ugtP lethal = compounds lethal to S. aureus RN4220 ugtP deletion mutant; OD600 growth, 16 h; growth inhibition, % (concentration not given with the values); hit rate 0.54% among 330,000; AID 1259309; in the data active means growth inhibition above about 68%;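 further: plate controls were untreated wells for no effect and antibiotic for full effect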
PfHsp40 rescue = restores yeast growth despite PfHsp40 toxicity. S. cerevisiae expressing PfHsp40, growth rescue, ATP luminescence. hit rate 0.68% among 340,000. growth rescue, % at 12.5 µM; in the data active means growth rescue above about 28%, passing the limit was not always enough;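 further: yeast W303a lacking pdr1 and pdr3 grown in galactose medium; growth measured after three days at 30 °C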
BJeLR lethal = kills HRASV12-expressing BJeLR cells; BJeLR (HRASV12) viability, CellTiter-Glo ATP luminescence, 48 h; inhibition, % (test concentration not listed); hit rate 0.17% among 300,000; in the data active means inhibition above about 50%
Yp Topo-I inh = inhibitors of Yersinia pestis topoisomerase I; Y. pestis Topo-I cleavage product accumulation, plate reader; activity, % at 10 µM; hit rate 0.064% among 360,000; in the data active means activity above about 50%, passing the limit was not always enough
PrP UTR inh = suppresses PrP 5' UTR mRNA reporter expression; cell-based PrP 5' UTR mRNA reporter, plate reader; inhibition, % (test concentration not listed); hit rate 0.35% among 340,000; in the data active means inhibition above about 52%; further: 0 = median of the neutral control wells
* marks the source's active call; other numbers are inactive results; ? = inconclusive; . = not tested or not shown; + = active, no number.

SMILES | Sa RN4220 lethal | Sa ugtP lethal | PfHsp40 rescue | BJeLR lethal | Yp Topo-I inh | PrP UTR inh
COc1ccc(NC(=O)N(C)CC2Oc3ccc(NC(=O)NC(C)C)cc3CC(=O)N(C(C)CO)CC2C)cc1 (stereo not drawn) | 0 | -10 | . | . | . | .
Cn1c(=O)c2[nH]cnc2n(C)c1=O | 6 | 1 | 0 | -1 | -5 | -16
CCCCCCCCOC(=O)c1c(CSC(=N)N)n(C)c2cc(Br)c(OC(C)=O)cc12 | 100* | 101* | . | 10 | -6 | .
CC(C)(C)c1ccc(C(=O)OC/C(O)=C(\C#N)c2nc3ccccc3s2)cc1 | 78 | 85* | -3 | -3 | -4 | -1
COC(=O)C(Cc1ccccc1)NC(=O)C1CC1C(NC(=O)OCc1ccccc1)c1ccccc1 (stereo not drawn) | 5 | 8 | . | . | . | .
O=C(NC(=S)Nc1ccc(Oc2ccccc2)cc1)c1ccc(Cl)cc1 | -7 | 98* | -1 | -9 | 16 | -75
O=C(Nc1ccc(Cl)cc1)C1CCCC1 | 3 | 0 | 1 | 0 | 0 | -11
O=C(Nc1ccccc1)c1ccc(Nc2c([N+](=O)[O-])cc([N+](=O)[O-])c3ccccc23)cc1 | . | . | -1 | 5 | -5 | -10
O=C1C(Cc2ccccc2)Nc2ncnc(N3CCc4ccccc4C3)c2N1Cc1ccc(Cl)cc1 (stereo not drawn) | . | . | 38* | 11 | 11 | -5
O=c1[nH]c(=O)n([C@H]2C[C@H](O)[C@@H](CO)O2)cc1F | . | . | -1 | 93* | 0 | 35
COC(CC(O)CC(=O)COCc1ccccc1)OC (stereo not drawn) | 4 | -3 | . | . | . | .
CCOC(=O)Cc1csc(NC(=O)c2c(O)c3ccccc3n(CC(C)C)c2=O)n1 | 97* | 98* | 0 | -3 | 3 | -11
CCCOC(=O)c1c(-c2ccccc2)nc(CC)c(C(=O)SCC)c1CCC | -2 | 95* | 0 | . | 29 | 7
Cc1occc(=O)c1OC(=O)Nc1ccc(Cl)c(Cl)c1 | 99* | 99* | 3 | . | 3 | -73
CC1NC(=O)C(CCC(N)=O)NC(=O)c2cc([N+](=O)[O-])cc(I)c2NCCCC(C(N)=O)NC1=O (stereo not drawn) | 4 | 4 | . | . | . | .
CCc1ccc(CCC(=O)Nc2ncc(Cc3ccccc3Cl)s2)o1 | 4 | -9 | 4 | 57* | 10 | -16
CCC(CO)Oc1cc(NCc2ccc(Cl)c(Cl)c2)c2ncn(C(C)C)c2c1 (stereo not drawn) | -1 | 11 | . | . | . | .
CC1(C)OC2C(CO)OC(n3ccc(=O)[nH]c3=O)C2O1 (stereo not drawn) | 4 | -2 | . | . | . | .
C[CH2][Hg][S]c1ccccc1C(=O)O | 100* | 98* | -8 | . | 2 | -11
CCOC(=O)CNc1nc(C(C)(C)C)nc2c1nnn2Cc1ccccc1 | -2 | -3 | 1 | -7 | 59* | -16
Cc1ccc(S(=O)(=O)N2C(c3cccs3)CC=C(C(=O)O)C2c2ccccc2)cc1 (stereo not drawn) | 17 | -7 | . | . | . | .
COc1cccc(C(=O)N/N=C(/c2ccccc2)c2ccccn2)c1 | . | . | 324* | 88* | 11 | 13
O=C(NCCCOC(=O)c1ccccc1)c1ccccc1 | 3 | 2 | 0 | . | 4 | -18
CC1CCc2c(sc3nc(C4CC4)nc(N4CCN(C(=O)c5ccco5)CC4)c23)C1 (stereo not drawn) | -14 | 16 | 161* | -8 | 27 | -25
CC(=O)N(N=C1Sc2ccccc2C1=O)c1ccc(C)cc1C | -1 | 5 | . | . | . | .
SMILES | Sa RN4220 lethal | Sa ugtP lethal | PfHsp40 rescue | BJeLR lethal | Yp Topo-I inh | PrP UTR inh
Cc1ccc(C(=O)CC(=O)c2ccc(C(C)(C)C)cc2)cc1 | -12 | 28 | 36* | -11 | -4 | -36
CCn1c(=O)c(C(=O)Nc2nc3ccccc3[nH]2)c(O)c2ccccc21 | 100* | 100* | ? | 5 | 18 | -4
O=C(CC1CC=CCCCC(=O)OC(c2ccccc2)CNC1=O)NC(CO)Cc1ccccc1 (stereo not drawn) | 1 | -1 | . | . | . | .
COc1ccc(OCc2n(CC(=O)OC3CC(C)CCC3C(C)C)c3ccccc3[n+]2C)cc1 (stereo not drawn) | 101* | 100* | -1 | 11 | 8 | -2
CCOc1ccc(C2CC=C(C(=O)O)C(c3ccc(F)cc3)N2S(=O)(=O)c2ccc(C)cc2)cc1 (stereo not drawn) | 13 | 19 | . | . | . | .
CC(=O)/C(C#N)=C1\NC(=O)C(Cc2ccccc2Cl)S1 (stereo not drawn) | 27 | 18 | 39* | 21 | -6 | 3
COc1ccc(-c2c([C@H]3[C@@H]4C=CCC[C@@]4(C)C(=O)N3Cc3ccccc3)ccc3ccccc23)cc1OC | . | . | 44* | -5 | 29 | -9
O=C(N/N=C/C=C/c1ccco1)c1cccc([N+](=O)[O-])c1 | . | . | 1 | 5 | -9 | 7
c1ccc(CSc2ccc(-c3ccccn3)nn2)nc1 | 2 | -3 | 416* | -36 | -8 | -60
CNC(=O)NC(=O)CSc1ccc(S(=O)(=O)N2CCOCC2)cn1 | 8 | 8 | 33* | . | 2 | -17
c1cc2cc(-c3c(-c4ccc5c(c4)OCO5)noc3-c3ccsc3)ccc2[nH]1 | . | . | -1 | -7 | -13 | -68
Cc1noc(C)c1NC(=O)N(C)CC1Oc2ccc(NS(=O)(=O)c3cn(C)cn3)cc2C(=O)N(C(C)CO)CC1C (stereo not drawn) | 8 | 1 | . | . | . | .
COC(=O)C1=C(c2cccc(C#N)c2)CC2CCC1N2C(=O)NCCOc1ccccc1 (stereo not drawn) | 9 | -3 | . | . | . | .
COc1ccc(-c2nc(CN3CCN(Cc4cccc(F)c4)CC3)c(C)o2)cc1 | 2 | 3 | -1 | 1 | 55* | -15
O=C(Cc1cccs1)N(Cc1cccs1)C1(C(=O)NC2CCCC2)CCCCC1 | -2 | -12 | 0 | -10 | 13 | -15
O=C(COc1ccc(Cl)cc1)Nc1ccc(C(=O)NCc2cccnc2)cc1 | -1 | -2 | -1 | 87* | 0 | -13
CCOc1ccc(N2C(=O)Nc3ccccc3C2(O)C(=O)NCc2ccc(C)cc2)cc1 (stereo not drawn) | 100 | + | -1 | 7 | 4 | -1
Cc1cccc(NC2=Nc3ccccc3N3C2=Nc2c(c(C)nn2-c2ccccc2)C3c2ccc(O)c(O)c2)c1 (stereo not drawn) | 47 | 97* | 4 | 6 | -1 | -11
Cc1cc([N+](=O)[O-])cc(/C=N/n2c(C)nc3ccccc3c2=O)c1O | . | . | 192* | 8 | 0 | -47
C=CC(n1cncn1)C(O)(c1ccccc1)c1ccccc1 (stereo not drawn) | 8 | -1 | 146* | 8 | 6 | -20
CCOc1ccc(CCNC(=O)c2c(C)noc2C)cc1OCC | 1 | 2 | 43* | 5 | 2 | -18
Cc1ccc(S(=O)(=O)N2CCOC23CCN(C(=O)c2ccc(Cl)cc2Cl)CC3)cc1 | -2 | -17 | 3 | 3 | ? | -17
O=C(CN(c1cccc(Br)c1)S(=O)(=O)c1ccccc1)N/N=C/c1cc([N+](=O)[O-])ccc1O | . | . | 247* | -4 | -16 | -9
O/N=C/c1cc(Br)ccc1OCc1ccccc1F | . | . | 721* | 4 | 4 | -26
